Laboratory results taken from the supplement of paper PMC11732987, “Enantioselective OTUD7B fragment discovery through chemoproteomics screening and high-throughput optimisation” (Communications Chemistry, 2025).

Key:
Test in all cases: log2 ratio of Biotin-Ahx-Ub-VS probe labelling (fragment/DMSO); higher = less target engagement (more negative = stronger competition), active = hit call of the paper (q ≤ 0.05, log2 ratio ≤ -1)
Conditions in all cases: compound concentration: 200 uM; treatment time: 3 h
USP34 = USP34 (UniProt Q70CQ2)
Sequence of USP34 (Q70CQ2 whole entry, the tested form may be a part): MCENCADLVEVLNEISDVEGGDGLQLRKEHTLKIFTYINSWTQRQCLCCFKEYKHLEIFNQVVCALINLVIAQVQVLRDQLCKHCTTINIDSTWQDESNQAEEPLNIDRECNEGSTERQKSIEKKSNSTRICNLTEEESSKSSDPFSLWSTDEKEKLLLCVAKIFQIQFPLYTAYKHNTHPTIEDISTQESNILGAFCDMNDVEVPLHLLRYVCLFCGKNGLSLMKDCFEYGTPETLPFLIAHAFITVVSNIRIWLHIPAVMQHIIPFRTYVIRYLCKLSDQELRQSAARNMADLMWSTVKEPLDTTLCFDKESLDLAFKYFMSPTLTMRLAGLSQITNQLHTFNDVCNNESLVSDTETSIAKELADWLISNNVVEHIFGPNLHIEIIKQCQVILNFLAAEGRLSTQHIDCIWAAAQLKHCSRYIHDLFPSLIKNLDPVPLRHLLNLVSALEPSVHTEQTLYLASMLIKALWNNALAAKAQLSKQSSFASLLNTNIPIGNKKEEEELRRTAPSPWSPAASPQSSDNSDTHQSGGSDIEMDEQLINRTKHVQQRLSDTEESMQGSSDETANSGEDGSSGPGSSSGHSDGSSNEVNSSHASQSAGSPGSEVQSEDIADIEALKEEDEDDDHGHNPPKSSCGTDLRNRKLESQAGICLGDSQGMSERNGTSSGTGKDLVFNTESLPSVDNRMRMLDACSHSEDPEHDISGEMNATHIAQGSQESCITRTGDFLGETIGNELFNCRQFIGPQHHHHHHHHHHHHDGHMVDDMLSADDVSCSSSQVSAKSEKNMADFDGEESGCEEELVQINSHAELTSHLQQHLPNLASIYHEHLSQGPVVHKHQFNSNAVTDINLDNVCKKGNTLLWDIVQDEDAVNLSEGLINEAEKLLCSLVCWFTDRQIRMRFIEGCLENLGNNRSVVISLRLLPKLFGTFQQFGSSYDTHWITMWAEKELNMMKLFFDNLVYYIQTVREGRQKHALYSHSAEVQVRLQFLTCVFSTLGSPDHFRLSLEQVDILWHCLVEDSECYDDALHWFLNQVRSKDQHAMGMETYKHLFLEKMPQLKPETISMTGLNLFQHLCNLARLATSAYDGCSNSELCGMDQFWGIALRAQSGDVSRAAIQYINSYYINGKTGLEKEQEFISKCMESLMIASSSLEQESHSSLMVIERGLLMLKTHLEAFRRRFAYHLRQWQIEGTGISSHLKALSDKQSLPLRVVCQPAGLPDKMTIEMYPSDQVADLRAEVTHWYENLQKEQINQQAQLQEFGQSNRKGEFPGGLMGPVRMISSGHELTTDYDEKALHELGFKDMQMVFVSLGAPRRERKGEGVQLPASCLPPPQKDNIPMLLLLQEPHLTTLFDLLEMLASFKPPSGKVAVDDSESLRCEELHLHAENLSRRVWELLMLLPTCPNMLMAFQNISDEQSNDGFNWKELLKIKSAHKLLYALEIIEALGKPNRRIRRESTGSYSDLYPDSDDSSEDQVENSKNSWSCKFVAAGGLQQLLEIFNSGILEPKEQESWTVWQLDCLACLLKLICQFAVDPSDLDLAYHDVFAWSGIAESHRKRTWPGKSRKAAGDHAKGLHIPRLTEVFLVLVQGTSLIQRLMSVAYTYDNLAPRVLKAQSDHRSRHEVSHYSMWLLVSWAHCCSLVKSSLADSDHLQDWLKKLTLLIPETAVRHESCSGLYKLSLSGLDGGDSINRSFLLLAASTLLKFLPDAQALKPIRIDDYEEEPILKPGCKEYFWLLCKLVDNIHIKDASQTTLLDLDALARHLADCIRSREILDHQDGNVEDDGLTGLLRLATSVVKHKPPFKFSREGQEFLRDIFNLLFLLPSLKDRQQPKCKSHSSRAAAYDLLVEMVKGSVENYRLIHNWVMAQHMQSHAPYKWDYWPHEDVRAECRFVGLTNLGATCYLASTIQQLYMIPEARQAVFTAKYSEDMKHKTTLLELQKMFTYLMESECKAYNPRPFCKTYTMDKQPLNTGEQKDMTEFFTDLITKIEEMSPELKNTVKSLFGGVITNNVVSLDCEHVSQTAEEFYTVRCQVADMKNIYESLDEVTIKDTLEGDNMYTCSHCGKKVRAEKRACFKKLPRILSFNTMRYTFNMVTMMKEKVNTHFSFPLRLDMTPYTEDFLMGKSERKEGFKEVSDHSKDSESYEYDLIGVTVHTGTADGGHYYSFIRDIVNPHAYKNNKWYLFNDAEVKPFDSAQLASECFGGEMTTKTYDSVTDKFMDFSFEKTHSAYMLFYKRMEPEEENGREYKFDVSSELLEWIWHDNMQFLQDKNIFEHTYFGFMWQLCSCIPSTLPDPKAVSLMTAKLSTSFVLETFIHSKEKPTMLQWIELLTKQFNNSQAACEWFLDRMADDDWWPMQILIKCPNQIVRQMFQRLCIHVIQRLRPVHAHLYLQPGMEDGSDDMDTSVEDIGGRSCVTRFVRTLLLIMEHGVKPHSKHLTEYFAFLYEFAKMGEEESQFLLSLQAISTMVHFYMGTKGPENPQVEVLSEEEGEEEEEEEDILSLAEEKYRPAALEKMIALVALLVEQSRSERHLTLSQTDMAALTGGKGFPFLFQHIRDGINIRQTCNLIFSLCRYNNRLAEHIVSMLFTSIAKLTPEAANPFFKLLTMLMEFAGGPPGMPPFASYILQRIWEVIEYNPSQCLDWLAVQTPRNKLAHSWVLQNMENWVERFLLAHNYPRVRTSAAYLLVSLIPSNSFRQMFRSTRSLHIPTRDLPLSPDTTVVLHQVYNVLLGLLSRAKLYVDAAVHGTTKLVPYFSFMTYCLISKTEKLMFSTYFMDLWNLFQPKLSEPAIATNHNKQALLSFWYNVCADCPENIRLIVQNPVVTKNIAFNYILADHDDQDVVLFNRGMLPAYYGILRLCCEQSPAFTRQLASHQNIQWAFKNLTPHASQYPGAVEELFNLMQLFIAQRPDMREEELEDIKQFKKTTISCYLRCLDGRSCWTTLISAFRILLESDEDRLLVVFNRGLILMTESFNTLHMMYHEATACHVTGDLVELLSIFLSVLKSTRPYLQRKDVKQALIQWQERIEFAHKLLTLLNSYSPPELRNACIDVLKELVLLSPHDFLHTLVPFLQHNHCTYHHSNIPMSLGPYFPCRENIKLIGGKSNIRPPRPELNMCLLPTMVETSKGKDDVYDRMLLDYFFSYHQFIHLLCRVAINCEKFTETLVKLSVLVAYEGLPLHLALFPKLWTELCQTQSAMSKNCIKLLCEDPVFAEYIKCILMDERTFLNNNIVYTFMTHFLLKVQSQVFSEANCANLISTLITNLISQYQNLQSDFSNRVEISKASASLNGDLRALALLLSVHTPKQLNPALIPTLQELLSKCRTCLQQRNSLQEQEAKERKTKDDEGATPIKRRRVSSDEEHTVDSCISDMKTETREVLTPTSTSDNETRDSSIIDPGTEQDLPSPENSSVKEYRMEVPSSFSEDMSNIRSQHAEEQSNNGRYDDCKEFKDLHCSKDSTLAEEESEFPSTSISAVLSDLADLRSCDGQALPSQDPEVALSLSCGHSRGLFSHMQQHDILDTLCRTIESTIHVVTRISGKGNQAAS
Summary of the method: (§1)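 HEK293T lysate (495 µg per sample, in Tris/CHAPS/IGEPAL buffer with protease inhibitors) was treated in triplicate with fragment at 200 µM or with DMSO for 3 h. It was then treated with Biotin-Ahx-Ub-VS (0.5 µM final) for 1 h. Labelled DUBs were NeutrAvidin-enriched, digested with LysC and trypsin, and run by diaPASEF LC-MS/MS. Spectronaut label-free quantities were global-median-normalised. Values are average log2 ratios fragment/DMSO by unpaired t-test, using proteins with ≥2 unique peptides.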

USP36 = biological target: T1, USP36 (UniProt Q9P275)
T1 sequence (whole entry): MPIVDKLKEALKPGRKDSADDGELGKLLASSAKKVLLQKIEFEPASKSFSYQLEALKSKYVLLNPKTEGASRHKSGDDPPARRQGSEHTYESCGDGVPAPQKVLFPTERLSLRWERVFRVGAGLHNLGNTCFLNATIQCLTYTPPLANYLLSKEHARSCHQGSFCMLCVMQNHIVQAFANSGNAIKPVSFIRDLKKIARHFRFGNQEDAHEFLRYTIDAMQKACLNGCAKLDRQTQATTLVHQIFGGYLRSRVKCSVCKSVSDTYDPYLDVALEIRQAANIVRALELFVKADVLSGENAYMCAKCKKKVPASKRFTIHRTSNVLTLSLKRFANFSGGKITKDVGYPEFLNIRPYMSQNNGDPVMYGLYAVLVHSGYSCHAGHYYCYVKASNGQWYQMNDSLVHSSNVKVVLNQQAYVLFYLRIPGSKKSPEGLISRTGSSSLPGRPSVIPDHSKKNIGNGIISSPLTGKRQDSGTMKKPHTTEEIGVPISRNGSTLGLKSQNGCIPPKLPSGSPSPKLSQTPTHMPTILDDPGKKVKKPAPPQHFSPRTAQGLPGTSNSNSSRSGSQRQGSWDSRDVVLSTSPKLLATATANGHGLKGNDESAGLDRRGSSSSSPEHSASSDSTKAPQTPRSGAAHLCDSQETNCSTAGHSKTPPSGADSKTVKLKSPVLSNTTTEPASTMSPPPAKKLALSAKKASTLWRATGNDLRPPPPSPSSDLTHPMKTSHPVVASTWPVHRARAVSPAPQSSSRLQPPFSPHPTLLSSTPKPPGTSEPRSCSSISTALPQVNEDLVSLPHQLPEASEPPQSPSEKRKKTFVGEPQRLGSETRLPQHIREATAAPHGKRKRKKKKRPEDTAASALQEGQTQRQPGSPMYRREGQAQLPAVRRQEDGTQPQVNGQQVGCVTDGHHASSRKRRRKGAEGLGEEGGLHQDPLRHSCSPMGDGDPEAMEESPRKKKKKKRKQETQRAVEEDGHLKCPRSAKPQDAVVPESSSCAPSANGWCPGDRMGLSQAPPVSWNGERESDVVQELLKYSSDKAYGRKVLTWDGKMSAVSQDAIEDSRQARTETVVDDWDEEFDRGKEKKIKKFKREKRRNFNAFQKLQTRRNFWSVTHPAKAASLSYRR
Summary of the method: as §1

USP38 = biological target: T2, USP38 (UniProt Q8NB14)
T2 sequence (whole entry): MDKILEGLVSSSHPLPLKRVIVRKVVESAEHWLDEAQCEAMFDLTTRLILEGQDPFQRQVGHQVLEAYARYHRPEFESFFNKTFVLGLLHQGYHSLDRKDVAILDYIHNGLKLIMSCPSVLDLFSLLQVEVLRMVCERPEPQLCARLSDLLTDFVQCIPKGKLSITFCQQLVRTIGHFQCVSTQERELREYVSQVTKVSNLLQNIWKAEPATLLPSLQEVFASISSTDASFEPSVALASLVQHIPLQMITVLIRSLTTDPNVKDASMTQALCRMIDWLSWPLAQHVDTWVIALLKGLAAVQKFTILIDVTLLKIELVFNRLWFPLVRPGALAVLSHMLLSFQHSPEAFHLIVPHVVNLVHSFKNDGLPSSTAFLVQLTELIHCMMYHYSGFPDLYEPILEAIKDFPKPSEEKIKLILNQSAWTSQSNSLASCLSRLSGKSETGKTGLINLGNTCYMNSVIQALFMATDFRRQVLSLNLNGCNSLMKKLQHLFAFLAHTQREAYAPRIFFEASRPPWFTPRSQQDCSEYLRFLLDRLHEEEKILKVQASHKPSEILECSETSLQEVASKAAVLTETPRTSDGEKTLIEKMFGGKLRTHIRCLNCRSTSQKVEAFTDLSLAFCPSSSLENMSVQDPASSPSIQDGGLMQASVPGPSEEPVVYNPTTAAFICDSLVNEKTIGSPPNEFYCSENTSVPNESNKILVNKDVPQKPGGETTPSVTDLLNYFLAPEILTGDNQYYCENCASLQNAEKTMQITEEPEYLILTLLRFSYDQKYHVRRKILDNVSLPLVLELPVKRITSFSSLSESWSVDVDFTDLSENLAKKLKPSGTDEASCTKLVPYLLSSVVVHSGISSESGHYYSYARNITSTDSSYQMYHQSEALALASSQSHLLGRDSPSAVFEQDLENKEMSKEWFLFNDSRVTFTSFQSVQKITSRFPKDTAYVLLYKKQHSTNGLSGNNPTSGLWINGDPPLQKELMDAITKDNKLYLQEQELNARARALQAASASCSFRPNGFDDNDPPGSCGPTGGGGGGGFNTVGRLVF
Summary of the method: as §1

USP39 = biological target: T3, USP39 (UniProt Q53GS9)
T3 sequence (whole entry): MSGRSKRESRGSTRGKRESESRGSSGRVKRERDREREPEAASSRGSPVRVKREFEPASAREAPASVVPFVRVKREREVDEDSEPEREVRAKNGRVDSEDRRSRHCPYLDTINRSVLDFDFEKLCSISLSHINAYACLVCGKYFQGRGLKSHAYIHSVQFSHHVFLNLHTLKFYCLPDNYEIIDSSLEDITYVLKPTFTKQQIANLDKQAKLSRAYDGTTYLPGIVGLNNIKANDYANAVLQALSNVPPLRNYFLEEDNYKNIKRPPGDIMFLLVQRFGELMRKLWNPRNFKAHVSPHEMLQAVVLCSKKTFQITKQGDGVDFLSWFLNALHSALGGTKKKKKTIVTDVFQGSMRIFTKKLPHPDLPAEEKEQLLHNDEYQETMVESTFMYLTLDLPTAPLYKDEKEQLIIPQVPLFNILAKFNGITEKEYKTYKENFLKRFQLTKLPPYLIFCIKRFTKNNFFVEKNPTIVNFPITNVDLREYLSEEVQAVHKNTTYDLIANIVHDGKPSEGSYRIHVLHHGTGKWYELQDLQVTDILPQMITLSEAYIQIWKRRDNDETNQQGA
Summary of the method: as §1

USP4 = biological target: T4, USP4 (UniProt Q13107)
T4 sequence (whole entry): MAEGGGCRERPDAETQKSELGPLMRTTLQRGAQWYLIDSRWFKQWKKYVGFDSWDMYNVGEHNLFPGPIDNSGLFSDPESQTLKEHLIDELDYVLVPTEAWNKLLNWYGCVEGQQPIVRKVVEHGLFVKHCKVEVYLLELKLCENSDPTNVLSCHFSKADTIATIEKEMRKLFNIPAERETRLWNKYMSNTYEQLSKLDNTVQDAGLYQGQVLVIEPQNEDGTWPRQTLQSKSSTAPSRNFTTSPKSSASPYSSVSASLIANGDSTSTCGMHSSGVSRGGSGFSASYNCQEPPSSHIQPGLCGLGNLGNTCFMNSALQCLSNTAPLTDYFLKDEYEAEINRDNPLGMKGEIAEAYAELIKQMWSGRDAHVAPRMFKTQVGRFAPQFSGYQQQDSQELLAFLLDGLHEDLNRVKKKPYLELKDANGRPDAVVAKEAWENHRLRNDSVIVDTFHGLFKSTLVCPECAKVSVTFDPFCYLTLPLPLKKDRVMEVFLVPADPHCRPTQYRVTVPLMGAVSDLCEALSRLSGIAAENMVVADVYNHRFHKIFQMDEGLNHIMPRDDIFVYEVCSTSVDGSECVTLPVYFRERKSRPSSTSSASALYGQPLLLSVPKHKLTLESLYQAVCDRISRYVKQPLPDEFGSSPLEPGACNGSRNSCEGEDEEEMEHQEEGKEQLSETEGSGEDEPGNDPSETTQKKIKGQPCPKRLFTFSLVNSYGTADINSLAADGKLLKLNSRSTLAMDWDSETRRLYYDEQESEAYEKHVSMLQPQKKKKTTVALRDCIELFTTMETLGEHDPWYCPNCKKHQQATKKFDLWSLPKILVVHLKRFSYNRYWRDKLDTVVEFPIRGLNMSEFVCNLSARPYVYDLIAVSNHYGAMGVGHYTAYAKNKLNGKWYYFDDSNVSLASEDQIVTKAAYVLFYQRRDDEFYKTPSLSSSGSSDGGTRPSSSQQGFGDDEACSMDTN
Summary of the method: as §1

Measured: log2 ratio of Biotin-Ahx-Ub-VS probe labelling

CC(c1ccccc1)N(C)C(=O)CCl (stereo not given)
inactive: USP34 -0.323 | USP36 -0.306 | USP38 -0.0902 | USP39 -0.413 | USP4 -0.289
